# Source: PubChem
# PME-1 inh: blocks human protein phosphatase methylesterase 1; recombinant PME-1, FP-Rh probe fluorescence polarization; AID 2130; actives 0.53% (n = 320,000); inhibition, % at 5.9 µM; Q9Y570;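 active = inhibition above the campaign mean of all compounds plus 3 SD, cut at about 26% in these data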;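 note: competitive labeling of PME-1 active site by serine hydrolase directed probe; 0% = PME-1 with DMSO and 100% = wells lacking PME-1 enzyme; inhibitors block probe labeling so polarization falls and inhibition rises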
# GSTO1 inh: counter-screen for RBBP9 inhibitors: inhibitors of human GSTO1; P78417; recombinant GSTO1, activity-based probe fluorescence polarization; inhibition, % at 5.96 µM; actives 1.1% (n = 300,000); AID 1974;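 active = inhibition above the campaign mean inhibition plus 3 SD, cut at about 35% in these data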;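 note: 0% = GSTO1-1 with DMSO and 100% = wells lacking GSTO1-1 enzyme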
# Target sequence (P78417 whole entry, looked up): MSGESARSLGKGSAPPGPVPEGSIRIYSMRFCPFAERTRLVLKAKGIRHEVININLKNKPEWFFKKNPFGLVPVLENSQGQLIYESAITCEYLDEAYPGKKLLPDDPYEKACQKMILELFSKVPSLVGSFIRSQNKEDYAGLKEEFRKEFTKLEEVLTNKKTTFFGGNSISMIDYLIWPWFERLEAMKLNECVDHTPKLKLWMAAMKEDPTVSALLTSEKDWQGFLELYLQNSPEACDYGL
# LYPLA1 counter: blocks human lysophospholipase 1, a PME1 counter-screen. O75608. recombinant LYPLA1, FP-Rh probe fluorescence polarization. inhibition, % at 5.9 µM. actives 0.16% (n = 320,000);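 active = inhibition above the mean of all tested compounds plus 3 SD, set per campaign, cut at about 14% in these data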;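 note: inhibitors block serine hydrolase probe labeling of LYPLA1 so polarization falls; 0% = enzyme with DMSO and 100% = wells lacking LYPLA1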
# Target sequence (O75608 whole entry, looked up): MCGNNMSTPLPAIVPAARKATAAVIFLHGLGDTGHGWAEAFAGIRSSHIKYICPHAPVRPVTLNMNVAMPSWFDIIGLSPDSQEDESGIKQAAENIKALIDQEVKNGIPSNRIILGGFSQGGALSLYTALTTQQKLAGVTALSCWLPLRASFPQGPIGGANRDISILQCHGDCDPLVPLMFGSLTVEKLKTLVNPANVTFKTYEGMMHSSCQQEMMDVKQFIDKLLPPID
# Fam108B counter: counter-screen for RBBP9 inhibitors: inhibitors of mouse Fam108B; recombinant Fam108B, FP-Rh probe fluorescence polarization; actives 0.33% (n = 300,000); inhibition, % at 9.51 µM;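 active = inhibition above the screen mean inhibition plus 3 SD, computed separately per campaign, cut at about 18% in these data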;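 note: inhibitors lower polarization as less probe binds the enzyme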
# LYPLA2 inh: LYPLA2 (human) inhibition in PME1 counter-screen; O95372; recombinant LYPLA2, FP-Rh probe fluorescence polarization; inhibition, % at 5.9 µM; actives 0.38% (n = 320,000); AID 2177;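 active = inhibition above the screen-wide mean plus 3 SD, limit set per campaign, cut at about 26% in these data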;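 note: 0% = LYPLA2 with DMSO and 100% = wells lacking LYPLA2 enzyme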
# PAD4 inh: PAD4 (human) enzyme inhibition; AID 485272; actives 0.41% (n = 330,000); inhibition, % at 6.36 µM; Q9UM07; recombinant PAD4, RCA probe fluorescence polarization;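 active = percent inhibition above a cutoff equal to the mean of all tested compounds plus 3 SD, cut at about 15% in these data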;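 note: 0% = PAD4 with RCA probe and DMSO and 100% = probe without PAD4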
# LYPLA1 conf: counter-screen for PME1 inhibitors: confirmation of human LYPLA1 inhibitors | shares compounds with LYPLA1 counter | recombinant LYPLA1, FP-Rh probe fluorescence polarization | inhibition, % at 5.9 µM | actives 69% (n = 480) | AID 2233;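 active = mean inhibition across replicates above the hit cutoff set in the primary screen, cut at about 15% in these data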;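 note: loss of FP-Rh probe labeling of LYPLA1 seen as lower polarization; 0% = LYPLA1 with DMSO and 100% = wells lacking LYPLA1 enzyme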
# LYPLA2 conf: counter-screen for PME1 inhibitors: confirmation of human LYPLA2 inhibitors; shares compounds with LYPLA2 inh; recombinant LYPLA2, FP-Rh probe fluorescence polarization; inhibition, % at 5.9 µM; actives 72% (n = 1,100); AID 2232;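 active = mean inhibition across replicates above the hit cutoff set in the primary screen, cut at about 26% in these data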;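 note: blocked labeling of the enzyme by serine hydrolase FP-Rh probe lowers polarization; 0% = enzyme with DMSO and 100% = wells lacking LYPLA2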
# PAD4 confirm: PAD4 (human) inhibition, confirmed; actives 28% (n = 1,200); recombinant PAD4, RCA probe fluorescence polarization; inhibition, % at 6.36 µM; shares compounds with PAD4 inh; AID 488796;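 active = mean inhibition across replicates above the hit cutoff set by the earlier primary screen, cut at about 15% in these data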;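 note: inhibitors block active-site labeling by the probe so polarization falls; 0% = PAD4 with probe and DMSO and 100% = probe without PAD4 enzyme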
# The depositor's hits bear a star; . = no result given. Hits are enriched below; roughly 1.7% of the tested compounds scored in any of these assays.
SMILES,PME-1 inh,GSTO1 inh,LYPLA1 counter,Fam108B counter,LYPLA2 inh,PAD4 inh,LYPLA1 conf,LYPLA2 conf,PAD4 confirm
CCOC(=O)Cc1csc(NC(=O)Cn2cnc3c2c(=O)n(C)c(=O)n3C)n1,-6,6,-1,-2,7,3,.,.,.
CCCCCCN1C=CC(=C/C=C(\C#N)C(=O)OCC)C=C1,-8,-1,25*,2,41*,-9,27*,35*,.
Cc1ccccc1N1C(=O)c2ccccc2C1O (centres undefined),8,0,-2,-4,-8,-2,.,.,.
Cc1ccc(OCC(=O)N2CCN(C(=O)CCC3CCCC3)CC2)cc1,-5,-1,61*,-5,27*,-1,66*,19,.
CCOc1ccc(S(=O)(=O)NCC(=O)OCc2nnc(-c3ccccc3)o2)cc1,1,.,2,.,8,4,.,.,.
CCCOC(=O)c1ccc(Oc2coc3c(CN(CC)CC)c(O)ccc3c2=O)cc1,-3,4,30*,1,34*,-7,32*,28*,.
O=C(OCCOc1cccc(Cl)c1)c1cc(S(=O)(=O)N2CCCCC2)ccc1N1CCOCC1,1,-6,13,-1,53*,4,.,58*,.
COC(=O)c1ccc2c(c1)SC1=C(CCCC1=O)N2,29*,15,28*,18,27*,43*,19*,15,40*
Cc1ccc(OCc2cc(C(=O)N3CCC(Oc4cccnc4)CC3)no2)cc1C,1,5,38*,-3,48*,-2,38*,38*,.
Cc1cc(F)ccc1NCc1cc2c(cc1[N+](=O)[O-])OCO2,3,12,3,6,27*,-2,.,8,.
COc1ccc(N2CCN(c3ccnc4cc(Cl)ccc34)CC2)cc1,9,-6,5,2,26*,-1,.,19,.
CSc1ccccc1OCc1cc(C(=O)N2CCC(Oc3cccnc3)CC2)no1,6,-3,36*,-4,35*,-7,47*,39*,.
CC1CCCN(S(=O)(=O)c2ccc(C(=O)Nc3ccccc3-c3nc4ccccc4[nH]3)cc2)C1 (centres undefined),-10,-2,-5,-33,-9,-3,.,.,.
CN=c1scc(-c2ccc(OC)cc2)n1/N=C(\C)c1cccnc1,4,-3,4,2,2,0,.,.,.
CC#CC(=O)N1CCC(n2nccc2NC(=O)c2ccc3c(c2)OCO3)CC1,4,7,26*,5,31*,1,37*,30*,.
N#Cc1c(N)nc(SCc2ccncc2)c(C#N)c1-c1cccs1,15,-70,39*,-2,42*,0,41*,43*,.
Cc1ccc(S(=O)(=O)N(C)C)cc1NC(=O)C(C)OC(=O)C1CCCCC1 (centres undefined),.,.,.,.,.,0,.,.,.
C/C(Cn1nnc2ccccc21)=N\NC(=O)c1ccc(Br)cc1,0,3,-5,3,0,-8,.,.,.
O=C(CSC1=NS(=O)(=O)c2cc(F)ccc2N1)NCc1ccccc1,1,-7,1,-2,2,0,.,.,.
Cc1nc(CSc2n[nH]c(=O)n2-c2ccccc2)cs1,-7,4,-1,5,-1,4,.,.,.
CCc1nnc(NC(=O)CSc2nnc(Cc3ccccc3)n2Cc2ccccc2)s1,0,-7,2,1,7,2,.,.,.
CCN1C(=O)c2cccc3c(N)ccc(c23)C1=O,23,11,15*,12,23,27*,12,.,26*
O=C(CCCCCCN1C(=O)c2ccccc2C1=O)N1CCC(c2ccccc2)C1 (centres undefined),7,-3,68*,4,76*,-1,68*,70*,.
CCOC(=O)C1=C(SCC(=O)Nc2ccccc2)NC(=O)C(C#N)C12CCCCC2 (centres undefined),0,-16,3,-2,8,2,.,.,.
